Shiga inhibitor: blocks Shiga toxin action in Vero cells; inhibition, % at 38.7 µM; Vero cells, Shiga toxin protein synthesis inhibition reporter; actives 9.2% (n = 290,000); in the data active = inhibition mostly above about 28%, no sharp cut-off; inactive = mostly below about 43%; note: 0% is about no effect
Pf growth 96h: inhibits malaria parasite growth, 96 h. AID 504834. P. falciparum luciferase reporter growth, 96 h. Potency, µM (highest dose often 28.7 µM), for inactives: at the highest dose activity change, negative = inhibition, hits mostly inhibitors. actives 6.9% (n = 320,000); note: potency is the fitted concentration of half-maximal effect; % is set by controls: 0 for no effect and ±100 for the full control effect
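Erythrocytes infected with luciferase-expressing P. falciparum were dispensed at 2% hematocrit and 0.05% parasitemia (final), then incubated with compounds 96 hours at 37 C in 5% CO2. Luminescence after detection reagent addition reported growth.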
Cycloheximide cs: affects cycloheximide protein synthesis inhibition readout, counter-screen | actives 12% (n = 300,000) | max response, % | cell reporter, cycloheximide protein synthesis inhibition counterscreen; in the data active = max response mostly above about 13%, no sharp cut-off; inactive = mostly below about 14%; note: read at 38.3 µM for the half of the compounds with a filed dose; 0% is about no effect
Pf growth 48h: P. falciparum growth inhibition at 48 hours (one generation); Potency, µM (doses to about 28.7 µM), for the others: at the top dose activity change, negative = inhibition, most hits filed as inhibitors; P. falciparum luciferase growth in erythrocytes, 48 h; actives 5.9% (n = 310,000); note: potency is the fitted concentration of half-maximal effect; % is set by controls: 0 for no effect and ±100 for the full control effect
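Cell-based growth assay: transgenic P. falciparum expressing firefly luciferase, cultured in red cells within RPMI 1640 containing 0.5% w/v Albumax, 24 mM bicarbonate and gentamycin. A drop in luciferase activity indicates inhibition.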
NS1 function inh: inhibitors of influenza NS1 protein function. Potency, µM (doses to about 46.1 µM), inactives show at the highest dose activity, positive = more growth. actives 0.4% (n = 270,000); calls by dose curve; note: potency is the fitted concentration of half-maximal effect; actives are rising curves; nearly all actives have a fitted effect of over 50% in size
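A cell-based growth assay was used: compounds that relieve NS1-induced slow growth of budding yeast raise OD600. Assay medium was yeast nitrogen base with ammonium sulphate and -URA supplement, pH 6.0, with 2% galactose.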
Sm TGR block: blocks Schistosoma mansoni thioredoxin glutathione reductase. purified TGR, DTNB reduction, TNB absorbance 405 nm. AID 485364. actives 3% (n = 360,000). Potency, µM (highest dose often 114 µM), for inactives: at the highest dose activity change, negative = inhibition, most hits filed as inhibitors. Q962Y6; note: potency is the fitted concentration of half-maximal effect; % is set by controls: 0 for no effect and ±100 for the full control effect; nearly all actives have a fitted effect of over 60% in size
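First, TGR (20 nM dispensed) and NADPH were mixed with compound. Second, a 15 min room-temperature incubation followed. Third, further NADPH and then DTNB were added to start the reaction. Finally, TNB absorbance was monitored kinetically.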
Starred values were filed as active, the others as inactive; ? = inconclusive; . = no result shown; [ ] = remark or other dose. Only some compounds are listed: those with a hit (about 21% of all), similar ones and a draw of the others. Unless noted, calls come from the whole dose curve; as a rule, active = well fitted curve in the direction sought with a large enough effect; inconclusive = small, poorly fitted or top-dose-only effect, or another doubt; inactive = no such curve, though single readings can be large; an effect the other way counts as inactive or inconclusive.

SMILES	Shiga inhibitor	Pf growth 96h	Cycloheximide cs	Pf growth 48h	NS1 function inh	Sm TGR block
CCOC(=O)C1=C(C)N(c2ccccc2)C(=O)/C1=C\c1ccc(O)c(OC)c1	-16.6	?	3.9	?	2.51µM*	3.16µM*
CCN1C(=O)CS/C1=N\S(=O)(=O)c1ccc(Cl)cc1	-7.9	-11.9%	-0.6	5.9%[5.75 µM]	.	-3.8%
CCOC(=O)CNC(=O)c1cc(OC)cc(OC)c1	33.0	0.928µM*	6.9	28.9%	.	?
CCCCCCCNC(=O)C1(CC2CC(c3cccc(Br)c3)=NO2)CCN(C(=O)Cc2ccc(F)cc2)CC1 (stereo not drawn)	.	10.4µM*	.	7.38µM*	.	11.6%
CN(C)C(CNC(=O)NC1CCCCC1)c1cccnc1 (stereo not drawn)	2.9	.	1.2	9.4%	7.3%	39.8µM*
CSc1nc(S(=O)(=O)c2ccc(C)cc2)c(Cl)s1	8.2	?	-2.3	11.7µM*	.	2.1%
Cc1ccc2nc(N/N=C\c3ccc([N+](=O)[O-])o3)nc(-c3ccccc3)c2c1	-3.3	?	-2.5	.	3.3%	0.0%
CC(C)c1ccc2oc(-c3cccc(NC(=O)c4ccc5c(c4)OCCO5)c3)nc2c1	.	.	.	.	.	-3.2%
Cc1nn2c(-c3ccccc3)ccnc2c1-c1ccccc1	94.4*	-11.2%	48.7*	.	-8.3%	2.1%
CCN(CC)C(=O)Cn1c(=O)n(Cc2ccc(C(=O)NCc3ccccc3Cl)cc2)c(=O)c2ccccc21	.	.	.	.	.	6.5%
C#CCn1cccc(C(=O)Nc2ccc(OC)cc2)c1=O	46.1*	59.9%	18.4*	60.6%	1.6%	-6.9%
CC1(C)CC(=O)C2=C(C1)OC(N)=C(C#N)C21CCN(C(=O)OCc2ccccc2)CC1	12.0	12.6%	17.0	-2.1%	13.0%	-25.4%
CCC(C(=O)Nc1cccnc1Cl)c1ccccc1 (stereo not drawn)	.	?	-3.3	27.9%	-12.3%	5.9%
COc1cc(OC)c(NC(=O)CCCNC(=O)Cn2cnc3sc(C)c(C)c3c2=O)cc1Cl	-3.1	-12.8%	-4.9	-2.1%	20.4%	0.1%
CC(=O)c1sc2nc(C)c3c(c2c1N)CCCC3	54.9	2.1%	20.8*	14.8%	-10.8%	2.4%
CN(C)C(=S)c1ccc(N(C)C)cc1	-6.7	21.1%	15.0	43.3%	8.8%	-3.5%
CCC(CC)C(=O)Nc1cc(C(=O)NCCc2ccccc2)ccc1Cl	16.0	36.5%	32.8*	12.0%	4.4%	1.5%
CC1CN(C(C)C(=O)NC(c2ccccc2)c2ccccc2)CC(C)O1 (stereo not drawn)	-11.0	3.6%	-4.6	1.0%	-0.5%	-15.4%
O=C(Cc1ccccc1)NCC(=O)N/N=C/c1ccc([N+](=O)[O-])s1	-2.8	5.22µM*	-1.4	?	19.4%	-24.5%
COC(=O)c1ccc(NC(=S)NCCc2ccccc2)cc1	-3.4	?	-0.7	-9.4%	15.7%	-24.9%
COc1ccc(CCN2CCCC(CN(C)Cc3cc(OC)ccc3OC)C2)cc1 (stereo not drawn)	18.8	14.7µM*	-2.0	?	0.5%	7.8%
Cc1ccc2cc(CN(Cc3ccco3)C(=O)c3cccs3)c(=O)[nH]c2c1	11.9	-29.7%	8.9	?	18.4%	39.8µM*
COc1ccccc1NS(=O)(=O)c1ccc(NN=C2CCCCC2)c([N+](=O)[O-])c1	2.2	?	-1.9	?	?	-9.1%
CCOC(=O)c1cccc(NC(=O)c2cnc3ccccc3n2)c1	57.1	43.8%	35.4*	?	-40.7%	-5.1%
CNc1nc(-c2ccc3c(c2)CCN3C(=O)c2ccccc2C)cs1	64.4*	-12.0%	33.8*	?	11.7%	.
O=C(CS(=O)(=O)c1cn(Cc2ccc(Cl)cc2)c2ccccc12)N1CCCC1	-6.7	8.28µM*	-1.5	.	0.1%	-7.4%
CC1CCCN(c2nc3c(-c4ccc(Cl)cc4)nnn3c3ccccc23)C1 (stereo not drawn)	.	.	.	.	.	2.9%
CCN1C=C(Cc2ccc(OC)cc2)C2=C(C1)C(c1ccc(OC)cc1)C(C#N)=C(N)O2 (stereo not drawn)	-13.3	?	-2.6	?	13.9%	35.5µM*

Screening results from PubChem.
